Data published in PubChem BioAssay AID1852 (Sanford-Burnham Center for Chemical Genomics, 2009).
The campaign covered roughly 2,500 compounds. About 1,100 (44%) were called active. The set was probably picked from earlier hits. The list shows a part of the results. Values without a mark were called inactive.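 How the source made its calls: active means inhibition above 50% at 4 µM in the single-point screen; inactive means inhibition of 50% or less.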

test: blockers of TNF-a NF-kB luciferase induction – cell-based, HEK293T NF-kB-Luc, luminescence, selectivity assay for NOD1/NOD2 signaling inhibitor project, primary screen (AID 1852); conditions: TNF-a induced, 14 h, at 4 µM, hits give high values

Compound | inhibition
CCCCN(c1ccccc1)c1ncnc(N)c1[N+](=O)[O-] | 83.7% (active)
CC(=O)Cn1ncc(Br)c(Br)c1=O | 95% (active)
CCc1ccccc1OCC(=O)Nc1nc(-c2cccnc2)cs1 | 15.7%
Cc1nn(Cc2ccccc2)c(Cl)c1C(=O)OC(C)C#N (stereo not given) | 40.7%
O=C(NC1CCCCC1)C(c1cccnc1)N(C(=O)CCl)c1ccccc1Cl (stereo not given) | 58.7% (active)
Cc1ccc(S(=O)(=O)N(C)C)cc1NC(=O)COC(=O)/C=C/c1cnc2ccccc2n1 | 12%
O=C(CSc1nc2nc(-c3cccs3)cc(C(F)(F)F)c2c(=O)[nH]1)Nc1c(F)c(F)c(F)c(F)c1F | 92.5% (active)
CCN(CC)S(=O)(=O)c1cccc(NC(=O)CNc2cccc(S(=O)(=O)N3CCCC3)c2)c1 | 41.7%
CN(C)S(=O)(=O)c1cccc(CSCc2cccc(S(=O)(=O)N(C)C)c2)c1 | 42.8%
CCc1ccc(OCC(=O)Nc2ccc(-c3cc4ccccc4oc3=O)c(OC)c2)cc1 | 51.2% (active)
CCn1nc(NS(=O)(=O)c2ccc([N+](=O)[O-])cc2)c2cc3cccc(C)c3nc21 | 19.3%
Cc1sc2nc(-c3ccccn3)[nH]c(=O)c2c1-c1ccccc1 | 37.1%
CCOc1ccc(-c2csc3ncn(-c4ccc(OC)cc4)c(=O)c23)cc1 | 44%
NC(=O)c1sc2nc3c(c(-c4ccccc4)c2c1N)CCC3 | 96.6% (active)
C=CCn1nc([N+](=O)[O-])nc1Sc1cccc2cccnc12 | 95.9% (active)
CCCCCCc1cc2cc(-c3nnc(-c4cc(OC)c(OC)c(OC)c4)o3)c(=O)oc2cc1O | 69.4% (active)
Cc1c(/C=N/NC(=O)c2ccccc2O)c2ccccn2c1C(=O)c1ccc(F)cc1 | 21.3%
CCCCc1nc(N2CCN(C(=O)c3ccco3)CC2)c(C#N)c2c1CCCC2 | 29.5%
COc1ccc2ncn(-c3ccccc3)c2c1 | 53.8% (active)
CC(C)N1C(=O)/C(=C/c2nc3ccccc3c(=O)n2-c2ccccc2)c2ccccc21 | 43.6%
CCN(CC)CCNC(=O)c1ccc(NC(=O)C2CCN(c3ncnc4sc(C)c(C)c34)CC2)cc1 | 43.8%
CCOc1ccc2nc(NC(=O)c3ccccn3)sc2c1 | 102% (active)

Compound | inhibition
O=C(NCCc1ccccc1)C(c1cccs1)N(C(=O)CCl)c1ccc(Cl)cc1 (stereo not given) | 24.6%
O=C(N/N=C/c1cc(Br)c(Br)s1)c1ccncc1 | 2.7%
CCN(CC)c1ccc(/C=C/c2cccc[n+]2C)c(OC)c1 | 66.8% (active)
Cc1ccc(C(C)C)c(OCc2ccc(C(=O)N/N=C/c3cccc(O)c3O)cc2)c1 | 17.2%
COc1ccc(OC)c(CCNC(=O)c2ccc3c(=O)[nH]c4c(C(=O)NC(C)C)sc(=S)n4c3c2)c1 | 35.7%
Cc1sc2nc(C3CC3)nc(SCC(=O)N3CCc4ccccc4C3)c2c1C | -10.4%
Cc1ccc(OCCn2c(NC(=O)c3ccco3)nc3ccccc32)cc1 | 19.6%
COc1cccc(C(NC(C)=O)c2ccc3cccnc3c2O)c1 (stereo not given) | 57.3% (active)
COc1ccc(NC(=S)NC(NC(=O)c2ccc(Cl)cc2Cl)C(Cl)(Cl)Cl)c([N+](=O)[O-])c1 (stereo not given) | 34.9%
Cc1cc(C)c(S(=O)(=O)/N=C2\C=C(Nc3ccc(C(=O)O)cc3)C(=O)c3ccccc32)c(C)c1 | 107% (active)
Cc1ccc(-c2nnc(SCC(=O)Nc3ccccc3F)o2)cc1 | 37.8%
Cc1ccc(NC(=O)c2cnc(N3CCN(c4ccccn4)CC3)c3ccccc23)c(Br)c1 | 99.8% (active)
O=[N+]([O-])c1ccc(N2CCN(c3ccccc3)CC2)nc1 | -49.6%
Cc1ccc2cccc(N=Cc3c(C)[nH]n(-c4ccccc4)c3=O)c2n1 | 38.3%
O=C(c1[nH]ncc1-c1ccccc1)C1CO1 (stereo not given) | 2.8%
O=C1Nc2cc(C(=O)N3CCN(c4ccccn4)CC3)ccc2S/C1=C\c1ccccc1 | 3%
COc1cc(Br)cc(/C=C/c2ccc3cccc(O)c3n2)c1O | 0.4%
CCCn1c(C)cc(C(=O)COc2ccc(C)nc2[N+](=O)[O-])c1C | -16.5%
Cc1cccc(N2CCN(C(=O)C3CCN(c4ncnc5c4nc4n5CCCCC4)CC3)CC2C)c1 (stereo not given) | 33.7%
Cc1cc(C(=O)NC2CCCc3c2cnn3-c2cccc(C)c2C)n(C)n1 (stereo not given) | 56.4% (active)
CCOc1ccc2nc(SCc3ccc(CC(=O)O)cc3)c(C#N)cc2c1 | 64.6% (active)
NC(=O)c1cc2ccncc2c2ccccc12 | 90.8% (active)

Compound | inhibition
O=C(O)c1ccc(N/N=C/c2ccc(OC(=O)c3cccc(Cl)c3)cc2)cc1 | -26.3%
O=C(O)c1cccc(S(=O)(=O)Nc2ccccc2Cc2ccccc2)c1 | 14.3%
Oc1c(CN2CCN(c3ccccc3)CC2)cc(Br)c2cccnc12 | 15.7%
Cc1ccccc1S(=O)(=O)Cc1ccc(C(=O)N2CCN(c3cccc(C)c3C)CC2)o1 | -33.6%
CNC(=O)COC(=O)c1ccccc1C(=O)c1ccc(Cl)c([N+](=O)[O-])c1 | 81.6% (active)
O=C(N/N=C/c1cn(-c2ccccc2)nc1-c1cc2ccccc2o1)c1c[nH]c2ccccc12 | -224%
C=CCn1c(Oc2ccc(C(=O)OC)cc2)nc2c1c(=O)n(C)c(=O)n2C | 47.2%
COc1ccc(N2C(=O)C(Cl)=C(Oc3cccc(OC)c3)C2=O)cc1 | 13%
O=C(NCc1ccccc1)C1CCCN1S(=O)(=O)c1ccc(F)cc1 (stereo not given) | 21.4%
Cc1ccccc1NC1=C/C(=N\S(=O)(=O)c2cccs2)c2ccccc2C1=O | 108% (active)
CC(=O)c1ccc(NC(=O)C2CCCN(c3ncnc4c3nc3n4CCCCC3)C2)cc1 (stereo not given) | 22.3%
COc1ccc(C)cc1NC(=O)c1ccccc1NS(=O)(=O)c1ccc(Cl)s1 | 87.9% (active)
Cc1ccccc1N1CCN(S(=O)(=O)c2nnc(NC(=O)c3ccc(F)cc3)s2)CC1 | -27.1%
O=C(Nc1nc2ccccc2[nH]1)c1cc(F)cc(F)c1 | 80.3% (active)
Cc1ccc(Nc2nnc(-c3ccncc3)s2)c(Br)c1 | 48%
COc1cccc(Nc2nc3ccccc3nc2NS(=O)(=O)c2cccs2)c1 | 7.5%
Cc1cc(C(=O)NC2CCCc3c2cnn3-c2ccc(C)c(C)c2)n(C)n1 (stereo not given) | 74.6% (active)
O=C(CN(Cc1ccccc1)S(=O)(=O)c1ccc2c(c1)OCCO2)Nc1ccc2c(c1)OCCO2 | 8.4%
CCS(=O)(=O)c1nnnn1-c1ccccc1S(C)(=O)=O | 43.2%
CN1C(=O)/C(=C/c2ccccc2Cl)Sc2ccc(C(=O)N3CCCC3)cc21 | 89% (active)
O=[N+]([O-])c1ccc(Oc2ccc(F)cc2)c2ccncc12 | 61.5% (active)
